Source: PubChem BioAssay (Tox21)
Values without a mark were called inactive. Records with an inconclusive call do not appear. Entries that show only a call come without a potency. The source made the active and inactive calls. Calls follow the shape of the dose curve; as a rule, active = well fitted curve in the direction sought with a large enough effect in the repeat runs; inconclusive = weak or mixed curves; inactive = no such curve, though single readings can be large; an effect the other way counts as inactive or inconclusive.

What was measured:
[1] = A CellTox Green Cytotoxicity Assay to monitor cytotoxicity in HEK293 cells - 24 hour (AID 1224875); also: series mostly up to about 77 µM; nearly all actives have a fitted effect of over 45% in size
How it was run: (§1)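 Fluorescence intensity, read at 0, 8, 16, 24, 32 and 40 h of compound treatment, reflected dye binding to DNA of dead HEK293 cells; compounds (23 nL, DMSO) were added 5 h after plating cells with reagent.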

[2] = A CellTox Green Cytotoxicity Assay to monitor cytotoxicity in HepG2 cells - 16 hour (AID 1224876); also: nearly all actives have a fitted effect of over 45% in size; also: potency is read from the fitted curve at half-maximal effect
How it was run: (§2)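 Using 1536-well format, dye-containing HepG2 suspension was seeded, allowed 5 h at 37 C/5% CO2, dosed by pintool with compounds, positive and negative controls, and imaged for fluorescence across 40 h.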

[3] = qHTS RealTime-Glo MT Cell Viability Assay in HepG2 cells - 32 hour (AID 1224877); also: nearly all actives have a fitted effect of over 55% in size
How it was run: (§3)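 Viability was tracked continuously by NanoLuc luminescence from prosubstrate reduced by living HepG2 cells, at successive time points over 40 h of compound exposure. Cells with reagent were preincubated 5 h at 37 °C before compound addition.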

[4] = A CellTox Green Cytotoxicity Assay to monitor cytotoxicity in HepG2 cells - 24 hour (AID 1224878); also: nearly all actives have a fitted effect of over 45% in size; also: potency is read from the fitted curve at half-maximal effect
How it was run: as §2

[5] = A CellTox Green Cytotoxicity Assay to monitor cytotoxicity in HepG2 cells - 40 hour (AID 1224879); also: nearly all actives have a fitted effect of over 40% in size; also: potency is read from the fitted curve at half-maximal effect
How it was run: as §2

[6] = qHTS RealTime-Glo MT Cell Viability Assay in HEK293 cells - 0 hour (AID 1224880); also: top concentration of the series differs between compounds; nearly all actives have a fitted effect of over 45% in size
How it was run: (§4)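 Viable HEK293 cells reduce a cell-permeant prosubstrate; the product diffuses out and is consumed by NanoLuc in the medium to give light. Compounds went in after a 5 h incubation and plates were read over the treatment course.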

[7] = A CellTox Green Cytotoxicity Assay to monitor cytotoxicity in HEK293 cells - 32 hour (AID 1224881); also: nearly all actives have a fitted effect of over 40% in size
How it was run: as §1

[8] = A CellTox Green Cytotoxicity Assay to monitor cytotoxicity in HepG2 cells - 0 hour (AID 1224882); also: nearly all actives have a fitted effect of over 35% in size
How it was run: as §2

[9] = A CellTox Green Cytotoxicity Assay to monitor cytotoxicity in HepG2 cells - 32 hour (AID 1224883); also: nearly all actives have a fitted effect of over 50% in size; also: potency is read from the fitted curve at half-maximal effect
How it was run: as §2

[10] = A CellTox Green Cytotoxicity Assay to monitor cytotoxicity in HEK293 cells - 8 hour (AID 1224884); also: nearly all actives have a fitted effect of over 35% in size
How it was run: as §1

[11] = qHTS RealTime-Glo MT Cell Viability Assay in HepG2 cells - 16 hour (AID 1224885); also: nearly all actives have a fitted effect of over 50% in size
How it was run: as §3

[12] = qHTS RealTime-Glo MT Cell Viability Assay in HEK293 cells - 8 hour (AID 1224887); also: nearly all actives have a fitted effect of over 50% in size; also: potency is read from the fitted curve at half-maximal effect
How it was run: as §4

[13] = A CellTox Green Cytotoxicity Assay to monitor cytotoxicity in HEK293 cells - 16 hour (AID 1224888); also: nearly all actives have a fitted effect of over 35% in size; also: potency is read from the fitted curve at half-maximal effect
How it was run: as §1

[14] = qHTS RealTime-Glo MT Cell Viability Assay in HepG2 cells - 0 hour (AID 1224889); also: nearly all actives have a fitted effect of over 50% in size
How it was run: as §3

[15] = A CellTox Green Cytotoxicity Assay to monitor cytotoxicity in HepG2 cells - 8 hour (AID 1224890); also: nearly all actives have a fitted effect of over 45% in size
How it was run: as §2

[16] = qHTS assay to identify small molecule antagonists of the androgen receptor (AR) signaling pathway using the MDA cell line in the presence of 0.5 nM R1881 - cell viability counter screen (AID 1259242); also: nearly all actives have a fitted effect of over 45% in size
How it was run: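 Viability of MDA-kb2 cells was multiplexed with the luciferase AR readout; after 16 hr with compounds and R1881 at 0.5 nM final, CellTiter-Fluor fluorescence was recorded.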

[17] = qHTS RealTime-Glo MT Cell Viability Assay in HEK293 cells - 40 hour (AID 1224874); conditions: RealTime-Glo luminescence; max response: stronger effect = lower value; also: nearly all actives have a fitted effect of over 50% in size
How it was run: as §4

[18] = qHTS RealTime-Glo MT Cell Viability Assay in HEK293 cells - 24 hour (AID 1224886)
How it was run: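 Viability tracked continuously by luminescence as live cells reduce a prosubstrate for NanoLuc; HEK293 cells preincubated 5 h, compound-treated at 37 C, and read at 0, 8, 16, 24, 32 and 40 h.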

[19] = qHTS assay to identify small molecule antagonists of the estrogen receptor alpha (ER-alpha) signaling pathway using the BG1 cell line in the presence of 0.1 nM 17-beta-estradiol - cell viability counter screen (AID 1259241); also: nearly all actives have a fitted effect of over 40% in size
How it was run: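 Cytotoxicity counter-screen: live-cell protease activity measured by fluorescence (30 min reagent step) in the same wells. Cells were VM7Luc4E2 with endogenous ER-alpha and ERE-driven luciferase, treated 22 hr at 37C alongside 0.1 nM 17beta-estradiol final.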

[20] = target: Androgen receptor (Homo sapiens) (UniProt P10275); experiment: qHTS assay to identify small molecule antagonists of the androgen receptor (AR) signaling pathway using the MDA cell line in the presence of 0.5 nM R1881 (AID 1259243); also: nearly all actives have a fitted effect of over 50% in size
How it was run: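 Reporter cells cultured without CO2 receive test chemicals, then 0.5 nM R1881 final; after 16 hr at 37C, ONE-Glo is added and light output recorded.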

Chain of Androgen receptor (Homo sapiens) (P10275 whole entry, looked up): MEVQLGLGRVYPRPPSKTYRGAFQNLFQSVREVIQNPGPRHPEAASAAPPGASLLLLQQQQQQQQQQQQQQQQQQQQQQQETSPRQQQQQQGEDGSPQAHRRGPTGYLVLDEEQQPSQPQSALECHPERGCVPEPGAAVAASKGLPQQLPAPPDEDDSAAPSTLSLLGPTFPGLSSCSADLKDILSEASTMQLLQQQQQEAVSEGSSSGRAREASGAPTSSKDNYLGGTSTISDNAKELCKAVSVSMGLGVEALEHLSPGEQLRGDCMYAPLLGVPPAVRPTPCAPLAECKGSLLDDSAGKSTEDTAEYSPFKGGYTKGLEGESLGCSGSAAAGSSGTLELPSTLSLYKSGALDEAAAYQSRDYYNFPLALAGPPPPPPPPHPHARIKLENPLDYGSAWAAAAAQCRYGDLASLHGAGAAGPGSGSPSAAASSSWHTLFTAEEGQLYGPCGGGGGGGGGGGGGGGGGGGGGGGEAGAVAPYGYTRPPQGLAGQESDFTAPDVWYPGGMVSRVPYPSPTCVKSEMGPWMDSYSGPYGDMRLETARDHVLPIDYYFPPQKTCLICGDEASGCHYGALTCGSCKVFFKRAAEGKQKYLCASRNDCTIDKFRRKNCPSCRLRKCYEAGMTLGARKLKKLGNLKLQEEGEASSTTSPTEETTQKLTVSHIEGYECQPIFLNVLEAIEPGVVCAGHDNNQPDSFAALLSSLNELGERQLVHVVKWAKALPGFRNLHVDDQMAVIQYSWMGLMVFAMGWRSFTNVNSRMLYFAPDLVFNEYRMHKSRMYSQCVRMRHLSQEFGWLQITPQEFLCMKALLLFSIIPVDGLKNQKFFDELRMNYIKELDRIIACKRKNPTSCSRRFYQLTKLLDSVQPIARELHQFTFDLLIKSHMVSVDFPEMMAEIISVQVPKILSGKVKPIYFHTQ

CN(C(=O)CCCOc1ccc2[nH]c(=O)ccc2c1)C1CCCCC1
Potency [1]: inactive | Potency [2]: inactive | Potency [3]: inactive | Potency [4]: inactive | Potency [5]: inactive | Potency [6]: inactive | Potency [7]: inactive | Potency [8]: inactive | Potency [9]: inactive | Potency [10]: inactive | Potency [11]: inactive | Potency [12]: inactive | Potency [13]: inactive | Potency [14]: inactive | Potency [15]: inactive | Potency [16]: inactive

Cc1cccc(C(C)(C)C)c1O
max response [17]: -2.49% | Potency [2]: inactive | Potency [3]: inactive | Potency [4]: inactive | Potency [6]: inactive | Potency [8]: inactive | Potency [11]: inactive | Potency [18]: inactive | Potency [12]: inactive | Potency [13]: inactive | Potency [14]: inactive | Potency [19]: inactive | Potency [16]: inactive

CCOC(=O)[C@H](CCc1ccccc1)N[C@H]1CCc2ccccc2N(CC(=O)O)C1=O
Potency [2]: 26.8 µM (active) | Potency [4]: 26.8 µM (active) | Potency [5]: 26.8 µM (active) | Potency [8]: inactive | Potency [9]: 26.8 µM (active) | Potency [13]: inactive | Potency [19]: inactive

CCCCOc1ccc(CC(=O)NO)cc1
Potency [1]: inactive | Potency [2]: inactive | Potency [3]: inactive | Potency [4]: inactive | Potency [6]: inactive | Potency [7]: inactive | Potency [8]: inactive | Potency [10]: inactive | Potency [11]: inactive | Potency [12]: 2.13 µM (active) | Potency [13]: inactive | Potency [14]: inactive | Potency [15]: inactive | Potency [19]: inactive | Potency [16]: inactive

CC1(C)CCC(C)(C)c2cc(NC(=O)c3ccc(C(=O)O)cc3)ccc21
Potency [1]: inactive | Potency [2]: inactive | Potency [3]: inactive | Potency [4]: inactive | Potency [5]: inactive | Potency [7]: inactive | Potency [9]: inactive | Potency [10]: inactive | Potency [11]: inactive | Potency [13]: inactive | Potency [14]: inactive | Potency [15]: inactive | Potency [19]: inactive | Potency [16]: inactive

CCCCCCCC/C=C\CCCCCCCC(N)=O
Potency [2]: inactive | Potency [3]: inactive | Potency [4]: 24.5 µM (active) | Potency [5]: 34.7 µM (active) | Potency [6]: inactive | Potency [8]: inactive | Potency [10]: inactive | Potency [11]: inactive | Potency [12]: inactive | Potency [13]: inactive | Potency [14]: inactive | Potency [15]: inactive | Potency [19]: inactive | Potency [16]: inactive | Potency [20]: inactive

CCCCCc1ccc(N)cc1
Potency [3]: inactive | Potency [4]: 49 µM (active) | Potency [5]: 49 µM (active) | Potency [6]: inactive | Potency [8]: inactive | Potency [9]: 49 µM (active) | Potency [10]: inactive | Potency [11]: inactive | Potency [18]: inactive | Potency [13]: inactive | Potency [14]: inactive | Potency [19]: inactive | Potency [16]: inactive

CC(CN)CCCN (centres undefined)
Potency [1]: inactive | Potency [2]: inactive | Potency [3]: inactive | Potency [4]: inactive | Potency [5]: inactive | Potency [6]: inactive | Potency [7]: inactive | Potency [8]: inactive | Potency [9]: inactive | Potency [11]: inactive | Potency [18]: inactive | Potency [12]: inactive | Potency [13]: inactive | Potency [14]: inactive | Potency [15]: inactive | Potency [16]: inactive

Cc1ccccn1
Potency [1]: inactive | Potency [2]: inactive | Potency [3]: inactive | Potency [4]: inactive | Potency [5]: inactive | Potency [6]: inactive | Potency [7]: inactive | Potency [8]: inactive | Potency [9]: inactive | Potency [11]: inactive | Potency [18]: inactive | Potency [12]: inactive | Potency [13]: inactive | Potency [14]: inactive | Potency [15]: inactive | Potency [19]: inactive | Potency [16]: inactive

Nc1ccc(C(=O)Nc2ccccc2N)cc1
Potency [1]: inactive | Potency [2]: inactive | Potency [5]: 5.35 µM (active) | Potency [6]: inactive | Potency [7]: inactive | Potency [8]: inactive | Potency [9]: 7.56 µM (active) | Potency [10]: inactive | Potency [11]: inactive | Potency [12]: inactive | Potency [13]: inactive | Potency [14]: inactive | Potency [15]: inactive | Potency [19]: inactive | Potency [16]: inactive

C1CCC2OC2C1 (centres undefined)
Potency [1]: inactive | Potency [2]: inactive | Potency [3]: inactive | Potency [4]: inactive | Potency [5]: inactive | Potency [6]: inactive | Potency [7]: inactive | Potency [8]: inactive | Potency [9]: inactive | Potency [11]: inactive | Potency [18]: inactive | Potency [12]: inactive | Potency [13]: inactive | Potency [14]: inactive | Potency [15]: inactive | Potency [16]: inactive | Potency [20]: inactive

Cn1sccc1=O
Potency [1]: inactive | Potency [2]: inactive | Potency [3]: inactive | Potency [4]: inactive | Potency [6]: inactive | Potency [7]: inactive | Potency [8]: inactive | Potency [10]: inactive | Potency [11]: inactive | Potency [18]: inactive | Potency [12]: inactive | Potency [13]: inactive | Potency [14]: inactive | Potency [15]: inactive | Potency [16]: inactive

CC(=O)N(CC(=O)N(C)C)c1ccccc1
Potency [1]: inactive | Potency [2]: inactive | Potency [3]: inactive | Potency [4]: inactive | Potency [6]: inactive | Potency [7]: inactive | Potency [8]: inactive | Potency [9]: inactive | Potency [10]: inactive | Potency [11]: inactive | Potency [18]: inactive | Potency [12]: inactive | Potency [13]: inactive | Potency [14]: inactive | Potency [15]: inactive | Potency [19]: inactive | Potency [16]: inactive | Potency [20]: inactive

CN1CCN(C2=Nc3cc(Cl)ccc3Nc3ccccc32)CC1
Potency [1]: inactive | Potency [2]: inactive | Potency [4]: 23.9 µM (active) | Potency [5]: 23.9 µM (active) | Potency [7]: inactive | Potency [8]: inactive | Potency [9]: 23.9 µM (active) | Potency [12]: inactive | Potency [13]: 4.25 µM (active) | Potency [14]: inactive | Potency [15]: inactive | Potency [19]: inactive | Potency [16]: inactive
